The results in this text go back to PubChem BioAssay AID602142 (NMMLSC, 2011).

“And” between values parts separate entries of the source, which are not always exact repeats. Equal values may be shown once. The list shows a part of the results. Unmarked numbers belong to inactive results. No rule for the calls is given here.

The target of the experiment is Lethal factor (Bacillus anthracis) (UniProt P15917). As to the kind of experiment: Bacillus anthracis LF protease inhibitors, confirmation, biochemical, multiplex microsphere, cherry pick 1 (AID 602142). The note with it: multiplex microsphere protease cleavage assay, at 10 µM, hits give high values.
Sequence of Lethal factor (Bacillus anthracis) (P15917 whole entry, looked up): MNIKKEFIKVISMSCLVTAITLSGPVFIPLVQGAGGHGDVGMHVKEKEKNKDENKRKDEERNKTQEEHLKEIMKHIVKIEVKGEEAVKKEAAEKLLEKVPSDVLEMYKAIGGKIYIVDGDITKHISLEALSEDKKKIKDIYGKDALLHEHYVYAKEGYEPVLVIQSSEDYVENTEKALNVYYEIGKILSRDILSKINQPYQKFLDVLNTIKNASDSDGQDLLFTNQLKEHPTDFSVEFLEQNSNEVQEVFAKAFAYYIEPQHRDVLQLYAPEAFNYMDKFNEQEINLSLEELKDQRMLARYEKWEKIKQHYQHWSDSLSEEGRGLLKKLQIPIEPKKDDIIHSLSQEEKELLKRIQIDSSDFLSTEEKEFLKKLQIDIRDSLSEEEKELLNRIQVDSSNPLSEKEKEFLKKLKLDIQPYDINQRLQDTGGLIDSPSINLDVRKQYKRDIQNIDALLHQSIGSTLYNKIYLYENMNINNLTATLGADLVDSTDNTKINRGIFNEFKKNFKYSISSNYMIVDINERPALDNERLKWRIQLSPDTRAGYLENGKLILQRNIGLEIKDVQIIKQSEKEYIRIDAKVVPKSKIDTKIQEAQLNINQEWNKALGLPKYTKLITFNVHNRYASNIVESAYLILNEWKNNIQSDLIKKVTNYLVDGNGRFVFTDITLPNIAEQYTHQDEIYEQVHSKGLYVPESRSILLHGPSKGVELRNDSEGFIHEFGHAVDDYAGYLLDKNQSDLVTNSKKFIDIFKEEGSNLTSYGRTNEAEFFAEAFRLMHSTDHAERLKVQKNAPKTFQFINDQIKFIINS

In the case of `OC(c1ccc(Cl)cc1)C(CN1CCOCC1)c1ccccc1` (stereo not given), the inhibition was 3.2%. Then `Cc1ccccc1NC(=O)c1cc(S(=O)(=O)Nc2cccc(C(=O)O)c2)ccc1Cl`, with -0.5%; and `O=C(Nc1nnc(CCc2ccccc2)s1)C1CCCO1` (stereo not given), with 2.9%. Then `CC1CCN(C(=O)c2ccc(S(=O)(=O)Cc3cc(F)ccc3F)c([N+](=O)[O-])c2)CC1`, with 1.6%; and `Cc1ccc(-c2nc(-c3cccnc3)sc2CC(=O)Nc2ccc(C)c(Cl)c2)cc1`, with 1.7%. Then `O=C(CN1CCCCCC1)Nc1c(Cl)cc(Cl)cc1Cl`, with 2.3%; and `CCN1CCN(C(C(=O)NC2CCCC2)c2cc3c(cc2[N+](=O)[O-])OCO3)CC1` (stereo not given), with 1.5%. Take `Cc1c(NC(=O)c2cccnc2)c(=O)n(-c2ccccc2)n1C`: the inhibition was 4.2%. Next, `CCOCCn1c(-c2ccccc2)nc2ccccc21`: -0.9%; `Cc1cc(S(=O)(=O)NC2CCCC2)ccc1-n1cnnn1`: -3.6%. Next, `COc1ccccc1-n1c(-c2cc(-c3ccco3)[nH]n2)n[nH]c1=S`: 2.2%; `COc1ccc(C2CC(c3cccs3)=NN2c2nc(C)c(C(C)=O)s2)cc1OC` (stereo not given): 10.5% and 15.1%.

Take `Cc1cccc2cc3c(N)c(C(=O)N4CCCc5ccccc54)sc3nc12`: the inhibition was 13.6%. Then `COc1cc(C(=O)NCc2ccc3c(c2)cc(C)n3C)cc(OC)c1OC`, with -4%; and `COc1ccc(N(CC(=O)NCCSCc2cccc(Cl)c2)S(C)(=O)=O)cc1`, with -1.8%.

Usually inhibition stands for the change of the read-out against control, counted positive when it falls.
